Laboratory results published in PubChem BioAssay (NCATS).
Results filed as inconclusive are left out. Calls of active or inactive are those of the source. Calls come from the whole dose curve; as a rule, active = well fitted inhibition curve with a large enough effect; inconclusive = small, poorly fitted or top-dose-only effect; inactive = flat fitted curve, though single readings scatter.

How the values were obtained:
Assay in all cases: qHTS profiling for inhibitors of Plasmodium falciparum proliferation (AID 504749); note: nearly all actives have a fitted effect of over 60% in size
Settings in all cases: P. falciparum in erythrocytes, SYBR Green DNA, 72 h; series mostly up to 28.7 µM
DIV30 = tested on: DIV30
In short: (§1)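 Quantitative HTS: compounds pinned into medium, infected erythrocytes added (0.3% parasitemia, 2.5% hematocrit), 72 h culture at 37 C under 5% CO2. Saponin/Triton lysis with SYBR Green I, overnight RT, then fluorescence read.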

Dd2 = tested on: Dd2
In short: as §1

ECU = tested on: ECU
In short: as §1

FAB9 = tested on: FAB9
In short: as §1

GB4 = tested on: GB4
In short: as §1

HB3 = tested on: HB3
In short: as §1

ICS = tested on: ICS
In short: as §1

JCK = tested on: JCK
In short: as §1

N140 = tested on: N140
In short: as §1

P93_24 = tested on: P93_24
In short: as §1

Measured: Potency

Cc1c(Cn2ccnc2)c2ccccc2n1CCC(=O)O
inactive: all assays above

CN/C(=C\[N+](=O)[O-])NCCSCc1csc(CN(C)C)n1
inactive: all assays above

O=C(CN1CCNCC1)NC1CCCCC1
inactive: all assays above

CC(=O)Nc1ccc(C(=O)O)cc1
inactive: all assays above

Cc1c(C)c2c(c(C)c1OC(=O)c1cccnc1)CC[C@@](C)(CCC[C@H](C)CCC[C@H](C)CCCC(C)C)O2
inactive: all assays above

Nc1ccc(S(=O)(=O)c2ccc(N)cc2)cc1
inactive: all assays above

NS(=O)(=O)c1cc(-c2nn[nH]n2)c(NCc2cccs2)cc1Cl
inactive: all assays above

CCCCCCCCCCCCCCCCC(C(=O)O)C(O)(CC(=O)O)C(=O)O (stereo not drawn)
inactive: all assays above

Cc1cc(=O)[nH]c(=S)[nH]1
inactive: all assays above

CCCCOC(=O)c1ccc(N)cc1
inactive: all assays above

CC1CC(OC(=O)c2ccccc2O)CC(C)(C)C1 (stereo not drawn)
inactive: all assays above

Cc1c(I)c(=O)n(-c2ccccc2)n1C
inactive: all assays above

Cc1cc(NC(=O)C2=C(O)c3ccccc3S(=O)(=O)N2C)no1
inactive: all assays above

Cc1c(N(C)C)c(=O)n(-c2ccccc2)n1C
inactive: all assays above

COc1cc(O)cc(O)c1
inactive: all assays above

CN(C/C=C/C#CC(C)(C)C)Cc1cccc2ccccc12
not listed: ICS
inactive: all other assays above

NS(=O)(=O)c1ccc(C(=O)O)cc1
inactive: all assays above

CCCOC(=O)c1ccc(N)cc1
inactive: all assays above

COc1ccc(O)cc1
inactive: all assays above

Nc1ncnc2c1ncn2[C@@H]1O[C@H](COP(=O)(O)O)[C@@H](O)[C@H]1O
not listed: ICS
inactive: all other assays above
